Source: ChEMBL document CHEMBL1961873, “Compounds: GSK PKIS; Assays: Nanosyn kinase panel” (2012)

Columns and labels:
[1] = molecular target: Serine/threonine-protein kinase pim-2 (Homo sapiens) (UniProt Q9P1W9); details: at 1 µM;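 also: each value is a mean of the inhibition measurements against the kinase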
[2] = molecular target: Serine/threonine-protein kinase pim-3 (Homo sapiens) (UniProt Q86V86); details: at 0.1 µM
[3] = molecular target: Serine/threonine-protein kinase pim-3 (Homo sapiens) (UniProt Q86V86); details: at 1 µM
[4] = molecular target: T1, MAP kinase-activated protein kinase 5 (Homo sapiens) (UniProt Q8IW41); details: at 0.1 µM
T1 sequence (whole entry): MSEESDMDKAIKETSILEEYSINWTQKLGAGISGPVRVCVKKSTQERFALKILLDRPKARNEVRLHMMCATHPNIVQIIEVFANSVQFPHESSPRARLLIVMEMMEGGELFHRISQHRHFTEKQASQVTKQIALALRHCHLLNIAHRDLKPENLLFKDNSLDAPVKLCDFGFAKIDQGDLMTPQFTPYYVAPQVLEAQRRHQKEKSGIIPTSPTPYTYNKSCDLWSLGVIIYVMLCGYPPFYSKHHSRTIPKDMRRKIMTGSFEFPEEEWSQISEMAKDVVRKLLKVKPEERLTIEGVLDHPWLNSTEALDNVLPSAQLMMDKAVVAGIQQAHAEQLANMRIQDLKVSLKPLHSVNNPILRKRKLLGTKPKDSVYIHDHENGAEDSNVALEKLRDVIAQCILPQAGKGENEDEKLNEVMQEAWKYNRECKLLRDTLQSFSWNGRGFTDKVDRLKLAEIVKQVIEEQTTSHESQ

[5] = molecular target: T1, MAP kinase-activated protein kinase 5 (Homo sapiens); details: at 1 µM
[6] = molecular target: Serine/threonine-protein kinase SIK1 (Homo sapiens) (UniProt P57059); details: at 1 µM
[7] = molecular target: Serine/threonine-protein kinase SIK2 (Homo sapiens) (UniProt Q9H0K1); details: at 0.1 µM
[8] = molecular target: Serine/threonine-protein kinase SIK2 (Homo sapiens) (UniProt Q9H0K1); details: at 1 µM
[9] = molecular target: T2, Serine/threonine-protein kinase TBK1 (Homo sapiens) (UniProt Q9UHD2); details: at 0.1 µM
T2 sequence (whole entry): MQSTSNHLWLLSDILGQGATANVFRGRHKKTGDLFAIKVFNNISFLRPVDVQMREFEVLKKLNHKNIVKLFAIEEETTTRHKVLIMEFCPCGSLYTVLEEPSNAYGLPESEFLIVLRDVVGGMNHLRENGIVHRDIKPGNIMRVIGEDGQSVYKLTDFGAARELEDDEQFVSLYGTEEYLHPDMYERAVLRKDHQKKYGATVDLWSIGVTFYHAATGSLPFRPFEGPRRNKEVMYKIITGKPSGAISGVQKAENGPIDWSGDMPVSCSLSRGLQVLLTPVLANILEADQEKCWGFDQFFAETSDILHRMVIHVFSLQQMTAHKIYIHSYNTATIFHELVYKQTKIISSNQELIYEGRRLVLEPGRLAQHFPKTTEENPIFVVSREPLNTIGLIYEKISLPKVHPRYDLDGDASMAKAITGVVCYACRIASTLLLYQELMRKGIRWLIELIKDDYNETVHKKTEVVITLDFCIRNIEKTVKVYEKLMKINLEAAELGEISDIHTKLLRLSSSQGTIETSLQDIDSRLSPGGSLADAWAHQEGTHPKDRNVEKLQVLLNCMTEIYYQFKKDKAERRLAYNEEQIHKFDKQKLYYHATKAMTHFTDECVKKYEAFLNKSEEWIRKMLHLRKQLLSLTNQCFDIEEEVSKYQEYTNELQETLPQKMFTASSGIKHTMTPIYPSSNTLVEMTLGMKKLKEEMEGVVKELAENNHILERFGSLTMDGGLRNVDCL

[10] = molecular target: T2, Serine/threonine-protein kinase TBK1 (Homo sapiens); details: at 1 µM
[11] = molecular target: T3, Testis-specific serine/threonine-protein kinase 1 (Homo sapiens) (UniProt Q9BXA7); details: at 0.1 µM
T3 sequence (whole entry): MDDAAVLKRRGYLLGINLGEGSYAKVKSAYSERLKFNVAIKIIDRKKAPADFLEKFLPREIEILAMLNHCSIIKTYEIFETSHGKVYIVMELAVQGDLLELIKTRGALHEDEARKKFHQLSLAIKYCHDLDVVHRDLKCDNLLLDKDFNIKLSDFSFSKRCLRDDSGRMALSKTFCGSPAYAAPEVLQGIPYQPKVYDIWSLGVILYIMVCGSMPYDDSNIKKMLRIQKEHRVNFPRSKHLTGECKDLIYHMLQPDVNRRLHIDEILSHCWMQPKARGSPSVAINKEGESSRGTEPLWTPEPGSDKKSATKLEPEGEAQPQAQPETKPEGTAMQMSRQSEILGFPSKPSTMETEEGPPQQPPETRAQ

[12] = molecular target: T3, Testis-specific serine/threonine-protein kinase 1 (Homo sapiens); details: at 1 µM
[13] = molecular target: T4, Testis-specific serine/threonine-protein kinase 2 (Homo sapiens) (UniProt Q96PF2); details: at 0.1 µM
T4 sequence (whole entry): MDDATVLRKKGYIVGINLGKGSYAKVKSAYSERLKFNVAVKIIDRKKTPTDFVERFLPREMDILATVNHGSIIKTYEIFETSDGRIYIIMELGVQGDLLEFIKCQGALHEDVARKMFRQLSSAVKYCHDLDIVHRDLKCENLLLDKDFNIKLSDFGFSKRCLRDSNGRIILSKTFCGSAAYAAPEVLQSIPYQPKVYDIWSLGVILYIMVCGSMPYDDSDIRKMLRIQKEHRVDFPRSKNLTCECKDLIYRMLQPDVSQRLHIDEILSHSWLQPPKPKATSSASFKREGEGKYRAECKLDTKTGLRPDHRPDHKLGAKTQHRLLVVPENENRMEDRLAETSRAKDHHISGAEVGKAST

[14] = molecular target: T4, Testis-specific serine/threonine-protein kinase 2 (Homo sapiens); details: at 1 µM
[15] = molecular target: Casein kinase I isoform alpha (Homo sapiens) (UniProt P48729); details: at 0.1 µM
[16] = molecular target: Casein kinase I isoform alpha (Homo sapiens) (UniProt P48729); details: at 1 µM
[17] = molecular target: Casein kinase I isoform gamma-1 (Homo sapiens) (UniProt Q9HCP0); details: at 0.1 µM
[18] = molecular target: Casein kinase I isoform gamma-1 (Homo sapiens) (UniProt Q9HCP0); details: at 1 µM
[19] = molecular target: Casein kinase I isoform gamma-2 (Homo sapiens) (UniProt P78368); details: at 0.1 µM;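 also: values are mean inhibition figures reported as part of the GSK PKIS dataset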
[20] = molecular target: Serine/threonine-protein kinase SIK1 (Homo sapiens) (UniProt P57059); details: at 0.1 µM

Sequence of Serine/threonine-protein kinase SIK1 (Homo sapiens) (P57059 whole entry): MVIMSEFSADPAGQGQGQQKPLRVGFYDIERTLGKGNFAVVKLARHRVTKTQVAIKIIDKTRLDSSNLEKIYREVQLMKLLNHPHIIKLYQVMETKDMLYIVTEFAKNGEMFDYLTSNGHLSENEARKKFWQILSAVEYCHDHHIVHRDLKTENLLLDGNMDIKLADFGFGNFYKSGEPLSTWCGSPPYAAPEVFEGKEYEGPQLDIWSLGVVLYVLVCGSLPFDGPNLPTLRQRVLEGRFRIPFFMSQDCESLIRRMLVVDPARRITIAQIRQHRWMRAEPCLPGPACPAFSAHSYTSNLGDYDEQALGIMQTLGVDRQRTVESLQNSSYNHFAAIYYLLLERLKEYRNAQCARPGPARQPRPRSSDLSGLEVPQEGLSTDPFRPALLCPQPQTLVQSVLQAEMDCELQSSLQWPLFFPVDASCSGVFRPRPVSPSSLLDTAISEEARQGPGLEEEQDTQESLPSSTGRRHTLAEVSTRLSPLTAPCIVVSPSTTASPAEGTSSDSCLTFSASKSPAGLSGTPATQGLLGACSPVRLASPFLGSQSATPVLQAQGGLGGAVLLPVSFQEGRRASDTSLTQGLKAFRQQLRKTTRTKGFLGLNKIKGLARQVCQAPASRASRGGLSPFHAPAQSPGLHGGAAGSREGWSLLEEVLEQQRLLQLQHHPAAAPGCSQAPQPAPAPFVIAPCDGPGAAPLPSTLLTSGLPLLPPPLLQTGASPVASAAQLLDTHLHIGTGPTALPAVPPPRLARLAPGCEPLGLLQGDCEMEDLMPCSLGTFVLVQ
Sequence of Serine/threonine-protein kinase SIK2 (Homo sapiens) (Q9H0K1 whole entry, looked up): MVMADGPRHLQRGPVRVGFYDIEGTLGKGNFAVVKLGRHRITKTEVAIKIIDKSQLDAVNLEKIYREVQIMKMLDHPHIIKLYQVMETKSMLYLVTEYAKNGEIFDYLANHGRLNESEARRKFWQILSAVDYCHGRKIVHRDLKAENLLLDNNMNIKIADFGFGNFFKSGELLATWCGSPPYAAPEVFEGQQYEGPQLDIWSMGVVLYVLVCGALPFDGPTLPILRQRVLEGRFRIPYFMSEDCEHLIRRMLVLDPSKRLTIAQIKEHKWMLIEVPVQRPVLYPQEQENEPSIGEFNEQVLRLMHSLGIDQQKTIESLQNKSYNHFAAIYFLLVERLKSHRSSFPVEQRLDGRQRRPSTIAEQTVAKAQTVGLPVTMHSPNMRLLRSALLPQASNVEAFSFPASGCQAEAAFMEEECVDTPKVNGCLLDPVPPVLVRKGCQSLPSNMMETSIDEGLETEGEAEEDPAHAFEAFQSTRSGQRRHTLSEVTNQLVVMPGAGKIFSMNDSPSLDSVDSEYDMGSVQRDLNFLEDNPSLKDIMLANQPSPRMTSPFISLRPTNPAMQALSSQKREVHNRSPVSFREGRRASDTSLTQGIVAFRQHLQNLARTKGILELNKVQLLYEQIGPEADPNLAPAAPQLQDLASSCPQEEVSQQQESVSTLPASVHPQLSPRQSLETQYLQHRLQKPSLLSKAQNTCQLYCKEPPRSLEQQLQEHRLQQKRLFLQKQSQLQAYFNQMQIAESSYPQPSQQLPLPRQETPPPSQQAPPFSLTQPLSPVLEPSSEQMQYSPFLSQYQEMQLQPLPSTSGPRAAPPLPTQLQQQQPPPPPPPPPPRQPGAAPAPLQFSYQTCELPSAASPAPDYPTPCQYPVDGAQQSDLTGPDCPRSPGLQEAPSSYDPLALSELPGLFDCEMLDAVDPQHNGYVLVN
Sequence of Casein kinase I isoform alpha (Homo sapiens) (P48729 2-337 limits assumed): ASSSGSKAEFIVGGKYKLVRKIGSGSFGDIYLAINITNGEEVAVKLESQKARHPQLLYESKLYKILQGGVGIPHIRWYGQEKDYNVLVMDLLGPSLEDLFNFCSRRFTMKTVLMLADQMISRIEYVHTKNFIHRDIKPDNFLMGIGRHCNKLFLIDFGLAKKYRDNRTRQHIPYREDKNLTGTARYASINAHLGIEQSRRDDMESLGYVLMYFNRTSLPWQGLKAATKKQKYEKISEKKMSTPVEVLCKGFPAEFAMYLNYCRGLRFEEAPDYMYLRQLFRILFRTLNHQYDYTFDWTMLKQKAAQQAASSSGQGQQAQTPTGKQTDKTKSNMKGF
Sequence of Casein kinase I isoform gamma-2 (Homo sapiens) (P78368 whole entry, looked up, canonical isoform): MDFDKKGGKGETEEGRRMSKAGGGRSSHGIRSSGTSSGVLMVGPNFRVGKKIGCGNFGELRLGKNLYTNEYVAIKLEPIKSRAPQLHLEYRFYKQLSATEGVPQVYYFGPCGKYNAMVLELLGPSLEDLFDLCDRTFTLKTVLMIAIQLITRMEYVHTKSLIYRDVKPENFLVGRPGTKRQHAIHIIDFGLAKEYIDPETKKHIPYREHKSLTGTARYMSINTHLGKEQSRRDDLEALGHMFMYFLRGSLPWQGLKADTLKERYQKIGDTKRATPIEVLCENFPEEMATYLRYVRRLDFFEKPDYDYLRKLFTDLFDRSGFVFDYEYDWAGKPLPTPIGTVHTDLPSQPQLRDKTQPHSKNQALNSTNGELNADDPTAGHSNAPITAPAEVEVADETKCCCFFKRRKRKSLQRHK
Sequence of Casein kinase I isoform gamma-1 (Homo sapiens) (Q9HCP0 whole entry, looked up, canonical isoform): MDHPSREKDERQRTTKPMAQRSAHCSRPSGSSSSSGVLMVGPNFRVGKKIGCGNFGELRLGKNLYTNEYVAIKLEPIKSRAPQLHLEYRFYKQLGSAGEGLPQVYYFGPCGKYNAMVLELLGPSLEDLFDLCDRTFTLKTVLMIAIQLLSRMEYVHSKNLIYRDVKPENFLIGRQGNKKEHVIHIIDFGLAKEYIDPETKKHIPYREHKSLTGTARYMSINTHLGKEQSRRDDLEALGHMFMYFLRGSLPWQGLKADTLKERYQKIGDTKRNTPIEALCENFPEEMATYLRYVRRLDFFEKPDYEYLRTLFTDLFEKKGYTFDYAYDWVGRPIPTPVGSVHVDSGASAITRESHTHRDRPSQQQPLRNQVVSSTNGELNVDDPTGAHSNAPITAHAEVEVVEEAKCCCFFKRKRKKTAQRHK
Sequence of Serine/threonine-protein kinase pim-2 (Homo sapiens) (Q9P1W9 whole entry, looked up): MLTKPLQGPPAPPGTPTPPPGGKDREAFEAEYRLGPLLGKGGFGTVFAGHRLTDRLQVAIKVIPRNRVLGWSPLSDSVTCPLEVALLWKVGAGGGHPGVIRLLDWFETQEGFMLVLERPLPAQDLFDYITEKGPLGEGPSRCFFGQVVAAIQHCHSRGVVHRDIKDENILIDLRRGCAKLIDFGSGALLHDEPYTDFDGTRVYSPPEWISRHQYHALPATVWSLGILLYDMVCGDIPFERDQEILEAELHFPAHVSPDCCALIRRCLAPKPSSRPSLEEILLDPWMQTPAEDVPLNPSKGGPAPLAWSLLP

| SMILES | inhibition [1] [%] | inhibition [2] [%] | inhibition [3] [%] | inhibition [4] [%] | inhibition [5] [%] | inhibition [6] [%] | inhibition [7] [%] | inhibition [8] [%] | inhibition [9] [%] | inhibition [10] [%] | inhibition [11] [%] | inhibition [12] [%] | inhibition [13] [%] | inhibition [14] [%] | inhibition [15] [%] | inhibition [16] [%] | inhibition [17] [%] | inhibition [18] [%] | inhibition [19] [%] | inhibition [20] [%] |
| --- | --- | --- | --- | --- | --- | --- | --- | --- | --- | --- | --- | --- | --- | --- | --- | --- | --- | --- | --- | --- |
| CS(=O)(=O)Nc1ccc(N/C=C2\C(=O)Nc3ccccc32)cc1 | 0.67 | 0.5 | 2.02 | -0.78 | -0.07 | 2.58 | 4.05 | -6.11 | 0.52 | 14.2 | 0.15 | 2.2 | -1.89 | -1.19 | -2.3 | 7.96 | -1.92 | 1.81 | -1.68 |  |
| Nc1nc(-c2ccc3c(c2)C(=Cc2cc(Br)c(O)c(Br)c2)C(=O)N3)cs1 | 50.1 | 5.73 | 42.7 | -1.39 | -0.3 | -3.45 |  | -0.64 | 0.67 | 0.36 | -0.52 | -0.1 | -1.49 | 0.36 | -0.89 | -1.31 | -1.34 | -1.14 | -1.3 |  |
| CCn1c(-c2nonc2N)nc2c(C#CC(C)(C)O)nc(OC[C@@H](N)c3ccccc3)cc21 | 2.38 | 0.56 | 5.51 | -0.92 | -1.02 | 0.3 | -1.91 | 1.75 | 0.4 | 3.45 | 9.5 | 53.4 | 0.46 | -0.44 | -0.17 | 0.97 | -1.79 | 2.42 | -1.05 | 1.01 |
| O=C1Nc2ccc(C(=O)c3ccco3)cc2C1=Cc1cc(Cl)c(O)c(Cl)c1 | 17.9 | 12 | 53.4 | 1.97 | 8.16 | 10.6 | 10.5 | 6.6 | 4.59 | 40.7 | 1.18 | 3.77 | 1.82 | 1.41 | -0.89 | 5.16 | 2.49 | 4.24 | 1.66 | 4.01 |
| COc1cc(C)c(NC(=O)CN(C)C)cc1Nc1nc(Nc2cccc(F)c2C(N)=O)c2cc[nH]c2n1 | 2.33 | 0.35 | 16.3 | 0.4 | 1.56 | 5.28 | 0.18 | -4.44 | 1.95 | 25.5 | 61.6 | 89.3 | 31.8 | 73.2 | -0.74 | 21.5 | 2.04 | 12.9 | 1.61 | 1.57 |
| O=C1NC(=O)C(c2cccc(Cl)c2)=C1Nc1ccc(O)c(Cl)c1 | 1.76 | -0.02 | 0.87 | -0.23 | -0.79 | 9.22 | -3.06 | 19.8 | 3.62 | 23.9 | 1.11 | 1.63 | -0.57 | 0.16 | 1.72 | 9.44 | 0.2 | 1.3 | 0.09 | -4.1 |
| O=C1NC(=O)C(c2ccccc2Cl)=C1Nc1cccc(O)c1 | 0.28 | -0.32 | -0.95 | 0.71 | 0.06 | 5.5 | 8.17 | 10.7 | 2.04 | 6.91 | 1.56 | 1.53 | 1.05 | -1.27 | 4.13 | 2.81 | 2.54 | 3.11 | 1.14 | 1.46 |
| CCCN1CCC(Oc2cc(Nc3nc(Nc4cccc(F)c4C(N)=O)c4cc[nH]c4n3)c(OC)cc2Cl)CC1 | 2.68 | 1.54 | 10.5 | -0.3 | -0.07 | 2.28 | -0.16 | -0.62 | -0.35 | 2.35 | 21.3 | 57.3 | 7.49 | 26.8 | 0.93 | 12.1 | -0.95 | 8.29 | -0.58 | -0.37 |
| CS(=O)(=O)CCN(CC#N)Cc1ccc(-c2ccc3ncnc(Nc4ccc(OCc5cccc(F)c5)c(Cl)c4)c3c2)o1 | -3.72 | -0.61 | -0.3 | 0.76 | 1.23 | 9.27 | 1.11 | 0.48 | 0.72 | 1.61 | 1.37 | 1.5 | 0.63 | 1.39 | 1 | 2.88 | -2.14 | -3.1 | -1.98 | 4.78 |
| CC(=O)Nc1cccc(C#Cc2cncnc2Nc2ccc(OCc3cccc(F)c3)c(Cl)c2)n1 | -0.75 | 5.22 | 9.04 | 0.35 | 2.24 | -1.96 | -4.28 | -0.46 | 1.99 | -0.27 | 2.3 | 4.75 | 0.15 | 5.54 | 0.01 | -1.03 | -1.49 | -2.35 | -0.28 | -2.62 |
| Cc1nn(C)c2cc(N(C)c3ccnc(Nc4cccc(S(N)(=O)=O)c4)n3)ccc12 | 0.81 | 0.16 | -0.2 | 0.87 | 1.23 | 55.3 | 7.91 | 24.3 | 2.88 | 10.3 | 3.95 | 5.39 | 1.61 | 2.71 | 0.9 | 0.72 | 2.37 | 2.59 | 1.72 | 9.49 |
| CC(C)=Cc1cccc2c1/C(=N/Nc1ccc(S(N)(=O)=O)cc1)C(=O)N2 | 0.68 | 1.74 | 3.98 | 0.48 | 2.48 | 11.2 | 4.69 | 15.5 | 3.78 | 26.3 | 1.27 | 2.47 | 0.49 | 0.88 | 6.16 | 2.83 | 0.52 | 1.12 | 1.67 | 3.24 |
| CN(C)c1cc2c(Nc3ccc4nc(Cc5ccccc5)[nH]c4c3)ncnc2cn1 | 0.97 |  | 2.51 | 1.83 | 2.12 | 10.2 | 8.08 | 7.99 | 2.69 | 4.24 | 5.14 | 5.29 | 4.42 | 3.59 | 3.65 | 6.31 | 4.21 | 5.5 | 3.69 | 5.71 |
| COc1ccc2cc(-c3c(-c4ccncc4)nc(-c4ccc([S+](C)[O-])cc4)n3C)ccc2c1 (stereo unspecified) | 0.99 | -1.77 | -3.85 | 0.94 | -0.4 | 1.89 | 0.52 | 5.27 | -2.09 | 3.63 | 3.26 | 1.1 | -0.32 | -0.74 | 1.18 | 3.66 | 3.32 | 2.97 | 2 | 2.62 |
